Screening results: PubChem, National Center for Advancing Translational Sciences (NCATS)
G9a inh = qHTS Assay for Inhibitors of Histone Lysine Methyltransferase G9a; actives 8.8% (n = 350,000); G9a H3K9 monomethylation, AlphaScreen, 2 h; Potency, µM (series often up to 102 µM), for the others: at the highest dose activity, negative = inhibition, actives largely listed as inhibitors; Histone-lysine N-methyltransferase EHMT2 (Homo sapiens), Q96KQ7; note: potency is the fitted concentration of half-maximal effect; % is set by controls: 0 for no effect and ±100 for the full control effect; nearly all actives have a fitted effect of over 75% in size
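AlphaScreen detection with an anti-monomethyl H3K9 antibody quantified product after a 2 h room-temperature reaction containing 500 nM biotinylated H3K9 peptide, 20 µM SAM and 20 nM enzyme, which had been preincubated 15 min with compound.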
BAZ2B inh = qHTS Assay for Inhibitors of BAZ2B; Bromodomain adjacent to zinc finger domain protein 2B (Homo sapiens), Q9UIF8; AlphaScreen BAZ2B-H3K14Ac peptide displacement; Potency, µM (highest dose often 114 µM), inactives show top-dose activity change, negative = inhibition, usual class: inhibitors; actives 4.4% (n = 360,000); AID 504333, 2011; note: potency is the fitted concentration of half-maximal effect; % is set by controls: 0 for no effect and ±100 for the full control effect; nearly all actives have a fitted effect of over 60% in size
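AlphaScreen displacement: compounds (up to 110uM) incubated 30 min at room temperature with a preformed 50 nM BAZ2B/50 nM biotinylated H3K14Ac peptide complex in PBS pH 7.4 with Tween-20. Donor and acceptor beads at 10 ug/mL final added, 20 min light-protected before reading.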
CtBP-E1A inh = qHTS Assay for Inhibitors of the CtBP/E1A Interaction; CtBP / adenovirus E1A interaction (AlphaScreen); AlphaScreen GST-E1A/His-CtBP binding, 1536-well; stronger effect = lower value; activity change, % (no concentration beside the values); actives 0.49% (n = 340,000); AID 651724, 2012; in the data active = activity change below about -65%; inconclusive = mostly about -30% to -63%; note: % is set by controls: 0 for no effect and ±100 for the full control effect
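Protein mix (5X: 125 nM each GST-E1A, His-CtBP) was incubated with pinned compound 2 h at 37 deg C in dark, in 50 mM Tris pH 8.0 buffer with 300 mM NaCl. Glutathione donor and nickel acceptor beads followed; AlphaScreen signal read after 1 h.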
HP1b chromo inh = HTS for Inhibitors of HP1-beta Chromodomain Interactions with Methylated Histone Tails; Chromobox protein homolog 1 (Homo sapiens), P83916; AlphaScreen HP1-beta / biotin-H3K9me3 peptide binding; Potency, µM (doses to about 114 µM), for inactives: at the highest dose activity change, negative = inhibition, actives largely listed as inhibitors; actives 0.56% (n = 390,000); AID 540317, 2011; note: potency is the fitted concentration of half-maximal effect; nearly all actives have a fitted effect of over 70% in size
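Compound inhibition of the preformed complex between 50 nM HP1-beta and 50 nM biotinylated H3K9me3 peptide was read by AlphaScreen. Buffer was PBS pH 7.4 with 0.01% Tween-20. Incubations ran 30 min at room temperature, with 10 ug/mL donor/acceptor beads.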
JMJD2A Tudor inh = qHTS Assay for Inhibitors of JMJD2A-Tudor Domain | Lysine-specific demethylase 4A (Homo sapiens), O75164 | AlphaScreen JMJD2A-Tudor / H3K4me3 peptide binding | Potency, µM (top dose mostly 114 µM), for inactives: at the highest dose activity change, negative = inhibition, most hits filed as inhibitors | actives 4.4% (n = 390,000) | AID 504339, 2011; note: potency is the fitted concentration of half-maximal effect; % is set by controls: 0 for no effect and ±100 for the full control effect; nearly all actives have a fitted effect of over 50% in size
Six1-Eya2 blk = qHTS Assay for Inhibitors of the Six1/Eya2 Interaction. Homeobox protein SIX1 (Homo sapiens) + Protein phosphatase EYA2 (Homo sapiens), …. AlphaScreen GST-Six1/His-Eya2 binding, biochemical; stronger effect = lower value. activity change, % (no concentration beside the values). actives 0.56% (n = 360,000). AID 651725, 2012; in the data active = activity change below about -65%; inconclusive = mostly about -30% to -63%; note: % is set by controls: 0 for no effect and ±100 for the full control effect
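Compounds are tested against tagged Six1 and Eya2 proteins bridged by glutathione donor and nickel acceptor beads; after a one-hour incubation at 37 °C without light, AlphaScreen emission is recorded.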
Numbers without * were called inactive; ? = inconclusive; . = no result shown; [ ] = remark or other dose. Sampled rows, rich in hits. Any-hit rate of the full collection: about 10%. Unless noted, calls come from the whole dose curve; as a rule, active = well fitted inhibition curve with a large enough effect; inconclusive = small, poorly fitted or top-dose-only effect; inactive = no such curve, though single readings can be large or run the other way.

SMILES	G9a inh	BAZ2B inh	CtBP-E1A inh	HP1b chromo inh	JMJD2A Tudor inh	Six1-Eya2 blk
Cc1ccc(S(=O)(=O)Nc2cccc3ccc(C)nc23)cc1	.	.	.	.	12%	.
COc1ccc(OCc2nnc3n2N=C(c2ccc(OC)cc2)CS3)cc1	50µM*	-32%	-8	29%	?	-9
O=C(NCCc1csc2nc(-c3ccc(F)cc3)nn12)c1ccco1	11%[59 µM]	5%	.	21%[57 µM]	-17%	.
COc1cc2[nH]c(=S)nc(NCC3CCCO3)c2cc1OC (stereo not given)	?	0%	-87*	25%	-33%	-90*
CCOc1cccc(C(=O)NC(=S)Nc2cccc(C)c2)c1	-15%[59 µM]	?	-7	-18%	?	-20
CC1=C([N+](=O)[O-])C(c2cccc(Br)c2)C2=C(N1)c1ccccc1C2=O (stereo not given)	-21%[2.33 µM]	14µM*	-5	?	16µM*	-20
C=CCn1c(Cc2nc3ccccc3[nH]2)n[nH]c1=S	2µM*	?	5	6%	8.9µM*	-26
O=C(c1cc(-c2ccccc2)on1)N1CCCc2ccccc21	.	-10%	.	74%	21%	3
COCCNCC(=O)N1c2ccccc2Sc2ccccc21	?	?	-8	-20%	?	-14
CCc1ccc(CNC(=O)c2cc(=O)[nH]c3ccc(S(=O)(=O)N4CCCCC4)cc23)cc1	5%[59 µM]	-2%	.	42%	-7%	.
N#CC1(C#N)C2=C(CCCC2)NC(c2ccccc2)C1(C#N)C#N (stereo not given)	18µM*	50µM*	.	.	.	.
c1ccc(-c2ccccc2OCCOCCN2CCCCC2)cc1	?	-15%	-4	?	3.2µM*	3
Cc1cccc(C)c1N=C1NN=C(c2ccccc2F)CS1	?	0%	2	12%	-22%	-15
COc1ccc(COc2cccc3ccc(C)nc23)cc1F	28%	15%	-7	29%	0%	7
O=C(O)Cn1c(-c2ccccn2)nc2ccccc21	?	3%[57.1 µM]	.	14%	50µM*	-2
Cn1cc(S(=O)(=O)c2cccc(Cl)c2)c(=O)c2cc(F)c(N3CCCCCC3)cc21	7%[59 µM]	3%	.	8%	-10%	.
CCOc1ccc(N2C(=O)CC(SCC(=O)O)C2=O)cc1 (stereo not given)	50µM*	-3%	-16	36%	1%	3
O=C(O)c1cccc(NC2=Nc3cccc4cccc2c34)c1	?	-3%	-1	17%	-10%	0
O=C(O)CSc1ccccc1C(=O)O	45µM*	-10%	7	10%	-25%	5
O=C(CSc1nc2ccc(NC(=O)C3CCCCC3)cc2s1)NCC1CCCO1 (stereo not given)	45µM*	-1%	1	43%	-28%	2
CC(=O)Nc1ccn(C2CC3OCC(NC(=O)C(NC(=O)OC(C)(C)C)C(C)OCc4ccccc4)C3O2)c(=O)n1 (stereo not given)	.	.	.	11%	-14%	.
COC(=O)c1c(C)sc(-c2c(-c3ccc4c(c3)OCCO4)[nH]c3c2c(=O)n(C)c(=O)n3C)c1O	-2%[59 µM]	-14%	.	3%	-24%	.
CC(C)(C)c1ccc(C(=O)NC2(C(F)(F)F)NC(=O)N(CCc3ccccc3)C2=O)cc1 (stereo not given)	-5%[59 µM]	-27%	.	9%	-18%	.
OCC1(CO)COC(CCc2ccccc2)=N1	45%	-3%	.	37%	14%	0
CO[C@H]1C=CO[C@@]2(C)Oc3c(C)c(O)c4c(O)c(c5c(c4c3C2=O)NC2(CCN(CC(C)C)CC2)N=5)=NC(=O)C(C)=CC=C[C@H](C)[C@H](O)[C@@H](C)[C@@H](O)[C@@H](C)[C@H](OC(C)=O)[C@@H]1C	?	40µM*	.	.	.	.
SMILES	G9a inh	BAZ2B inh	CtBP-E1A inh	HP1b chromo inh	JMJD2A Tudor inh	Six1-Eya2 blk
COc1ccc(/C=N/n2cnn(Cc3ccccc3Cl)c2=S)cc1OC	40µM*	-28%	-9	?	-26%	-11
CC(C)CNC(=O)C1Nc2ccccc2C2C=CCC12 (stereo not given)	.	.	-2	-13%	?	-2
CC(=O)Nc1ccc(S(=O)(=O)Nc2cccn(Cc3ccc(C)cc3)c2=O)cc1	3%	-8%	-1	4%	-29%	-5
Cc1cc(C)n(-c2nnc(NCc3ccc(Cl)cc3)nn2)n1	-35%	?	-11	?	40µM*	-6
OC(CNCc1ccccc1)c1ccccc1 (stereo not given)	-5%	6%	6	13%	-13%	-12
O=[N+]([O-])c1cc(-c2nnc(Nc3ccccc3)c3ccccc23)ccc1N1CCOCC1	?	?	.	3%	?	-6
Cc1ccc(NC(=O)c2cc(-c3ccco3)on2)cc1C	50µM*	?	6	11%	-12%	2
CC(NCC1COc2ccccc2O1)C1COc2ccccc2O1 (stereo not given)	-27%	?	26	-4%[57 µM]	4µM*	19
C=CCc1c(C)[nH]c2c(OC)cccc2c1=S	4µM*	-34%	-6	2%	?	-17
Cc1cccc(CSc2nnc([C@@H]3CCCN3)o2)c1	.	17%	4	57%	-3%	-1
C=CCSc1nc2ccccc2c(=O)[nH]1	14%	-5%	7	29%	-17%	1
CCOC(=O)C1CCCCN1Cc1ccc(OC)c(OC)c1 (stereo not given)	32µM*	56µM*	0	?	20µM*	-4
O=S(=O)(c1ccc(=S)[nH]c1)N1CCCC1	.	.	-2	-3%	?	1
FC(F)Oc1ccc(-c2csc(NNC3=NCCCCC3)n2)cc1	13µM*	?	.	?	?	-9
Cc1ccc(Nc2nc(-c3ccc(S(=O)(=O)N4CCCC4)cc3)cs2)cc1C	45µM*	?	-7	0%	?	-13
